Screening data (PubChem BioAssay)
Shown are actives, neighbours in structure and some others; about 19% of the full set was active somewhere.
HT1080 IDH1KD tx – kills HT-1080 cells with IDH1 knockdown; AID 686971; Potency, µM (top dose mostly 46.1 µM), inactives show top-dose activity, negative = toxicity, actives largely listed as cytotoxic; actives 2% (n = 360,000); HT-1080 IDH1 knockdown viability, ATP luminescence, 48 h;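 note: potency is the fitted concentration of half-maximal effect; 0% = DMSO wells and -100% = cell-free medium wells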
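Knockdown cells (IDH1KD HT-1080) received compounds 2 h after plating at 750 cells/well and were kept 48 h at 37 °C in 5% FBS RPMI. A CellTiter-Glo luminescence read gave % activity for curve fitting.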
HT1080NT lethal – kills 2HG-producing HT-1080-NT fibrosarcoma cells. HT-1080-NT fibrosarcoma viability, CellTiter-Glo ATP luminescence, 48 h. Potency, µM (doses to about 46.1 µM), inactives show top-dose activity, negative = less viability, actives largely listed as cytotoxic. actives 1.6% (n = 360,000);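 note: NT is the 2HG producing partner of a matched IDH1 knockdown line; potency is the fitted concentration of half-maximal effect; 0% = DMSO-treated cells and -100% = media-only wells without cells; nearly all actives have a fitted effect of over 55% in size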
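Toxicity toward the 2HG-producing NT line was scored as %Activity, normalised to DMSO and no-cell wells, from CellTiter-Glo luminescence after 48 hours' treatment.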
DT40 TDP1 CPT – DT40-hTDP1 cell growth loss with CPT; chicken DT40 Tdp1-/-;hTDP1 cells + 20 nM CPT, ATP luminescence, 48 h; Potency, µM (titrated, usually from 46.2 µM), for the others: top-dose activity change, negative = growth inhibition, actives largely listed as inhibitors; actives 12% (n = 420,000); AID 686979; note: potency is the fitted concentration of half-maximal effect; nearly all actives have a fitted effect of over 55% in size
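Cell growth measured by CellTiter-Glo luminescence after a minimum 48 h, 37 C compound exposure with 20 nM CPT in Tdp1-knockout DT40 cells stably expressing hTDP1, seeded 400/well; qHTS titration format.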
TDP1 cell noCPT – qHTS for Inhibitors of human tyrosyl-DNA phosphodiesterase 1 (TDP1): qHTS in cells in absence of CPT; DT40 Tdp1-/- hTDP1 cells, no CPT, ATP luminescence, 48 h; Potency, µM (top dose mostly 46.2 µM), for inactives: at the top dose activity change, negative = growth inhibition, most hits filed as inhibitors; actives 15% (n = 420,000); note: potency is the fitted concentration of half-maximal effect; nearly all actives have a fitted effect of over 55% in size
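Chicken DT40 Tdp1-/- cells complemented with human TDP1, screened without camptothecin (DMSO vehicle only), 400 cells/well. Compounds pin-transferred, cells incubated at 37 °C for at least 48 hr. Growth read as ATP-dependent luminescence (CellTiter-Glo, 30 min at RT).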
IL1B secr inh – inflammasome signaling inhibition, IL-1 beta readout. THP-1 LPS/ATP IL-1B secretion, AlphaLISA, 16 h; stronger effect = lower value. activity change, % at 57.5 µM. actives 4.7% (n = 360,000). AID 743279; in the data active = activity change below about -50%; inconclusive = mostly about -30% to -49%
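Secreted IL-1B measured by AlphaLISA bead assay after 16 h compound exposure of THP-1 cells; compounds (final up to 57.5 uM) added 1 h before LPS (250 ng/mL) and ATP (1.25 mM) stimulation; lower signal means less secretion.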
* hit, by the source's call; [ ] = remark or other dose. Unless noted, calls come from the whole dose curve; as a rule, active = well fitted curve in the direction sought with a large enough effect; inconclusive = small, poorly fitted or top-dose-only effect, or another doubt; inactive = no such curve, though single readings can be large; an effect the other way counts as inactive or inconclusive. Unless noted, % is set by controls: 0 for no effect and ±100 for the full control effect.

COc1ccc(NC(=O)CN(C)S(=O)(=O)c2ccc(Br)s2)cc1OC was read as HT1080 IDH1KD tx -3%, HT1080NT lethal -10%, DT40 TDP1 CPT inconclusive, TDP1 cell noCPT -24% and IL1B secr inh 37.
Screening CCC(COC)Oc1cc(NCc2ccccc2)c2ncn(C(C)C)c2c1 (stereo unspecified) returned HT1080 IDH1KD tx inconclusive, HT1080NT lethal inconclusive, DT40 TDP1 CPT 26µM*, TDP1 cell noCPT 18µM* and IL1B secr inh -90*.
For CN1/C(=C\C(=O)Nc2ccc(F)cc2)C(C)(C)c2ccccc21 the results were HT1080 IDH1KD tx 13%, HT1080NT lethal 11%, DT40 TDP1 CPT inconclusive, TDP1 cell noCPT inconclusive and IL1B secr inh 0.
Screening Oc1ccc2ccccc2c1CN1CCOCC1 returned HT1080 IDH1KD tx 12%, HT1080NT lethal 14%, DT40 TDP1 CPT -13%, TDP1 cell noCPT -22% and IL1B secr inh -15.
COc1cccc(CN2c3ccccc3-c3nc(SCC(=O)Nc4ccccc4Cl)ncc3S2(=O)=O)c1 was read as DT40 TDP1 CPT -1% and TDP1 cell noCPT -22%.
For COc1ccc(OC)c(NC(=O)Cn2cnc3ccc(S(=O)(=O)N4CCC(C)CC4)cc3c2=O)c1 the results were DT40 TDP1 CPT 23µM* and TDP1 cell noCPT inconclusive.
O=C(NCC1CCCN1S(=O)(=O)c1cccs1)C(=O)Nc1ccccc1F (stereo unspecified) was read as HT1080 IDH1KD tx -3%, HT1080NT lethal -2%, DT40 TDP1 CPT inconclusive, TDP1 cell noCPT inconclusive and IL1B secr inh 8.
Screening Cc1ccc(CNC(=O)CNC(=O)[C@@H]2Cc3ccccc3CN2C(=O)OC(C)(C)C)cc1 returned HT1080 IDH1KD tx -1%, HT1080NT lethal 1%, DT40 TDP1 CPT 18%, TDP1 cell noCPT inconclusive and IL1B secr inh -6.
`Cc1cc(NC(=O)c2cc(-c3ccccc3C)nc3ccccc23)no1` gave HT1080 IDH1KD tx 3%, HT1080NT lethal -8%, DT40 TDP1 CPT inconclusive, TDP1 cell noCPT 21µM* and IL1B secr inh 26.
`CCc1ccccc1Oc1coc2cc(O)ccc2c1=O` gave HT1080 IDH1KD tx 0%, HT1080NT lethal 3%, DT40 TDP1 CPT -20%, TDP1 cell noCPT -30% and IL1B secr inh 21.
Screening COc1ccc(C)cc1-n1nnnc1SCC(=O)c1ccc2c(c1)OCCO2 returned HT1080 IDH1KD tx -5%, HT1080NT lethal 0%, DT40 TDP1 CPT 18µM*, TDP1 cell noCPT inconclusive and IL1B secr inh -13.
COc1ccc(C)cc1NC(=O)NCc1ccc2c(c1)CCN2C(=O)c1ccccc1 was read as DT40 TDP1 CPT 23µM* and TDP1 cell noCPT 21µM*.
For O=C(Nc1ncc([N+](=O)[O-])s1)c1cccc([N+](=O)[O-])c1 the results were HT1080 IDH1KD tx -2%, HT1080NT lethal -2%, DT40 TDP1 CPT 9.2µM*, TDP1 cell noCPT 21µM* and IL1B secr inh 0.
Screening CN(C)S(=O)(=O)c1cc(NC(=O)COC(=O)c2nc(Cl)ccc2Cl)ccc1Cl returned HT1080 IDH1KD tx 7%, HT1080NT lethal -2%, DT40 TDP1 CPT -22%, TDP1 cell noCPT -1% and IL1B secr inh 31.
Screening CCCCc1ccc(S(=O)(=O)NC2CCS(=O)(=O)C2)cc1 (stereo unspecified) returned HT1080 IDH1KD tx -15%, HT1080NT lethal inconclusive, DT40 TDP1 CPT 21µM*, TDP1 cell noCPT 21µM* and IL1B secr inh 5.
COc1cc(Cl)c(C)cc1NC(=O)CNC(=O)Cn1cnc2ccccc2c1=O was read as HT1080 IDH1KD tx -5%, HT1080NT lethal 6%[9.24 µM], DT40 TDP1 CPT -14%, TDP1 cell noCPT -13% and IL1B secr inh -12.
`Cc1ccc(/C=C/C(=O)c2c(C)nc3ccccn23)cc1` gave HT1080 IDH1KD tx -21%, HT1080NT lethal inconclusive, DT40 TDP1 CPT 16µM*, TDP1 cell noCPT 16µM* and IL1B secr inh -95*.
`O=C(/C=C/c1cn(-c2ccccc2)nc1-c1cccnc1)N1CCCC1` gave HT1080 IDH1KD tx -13%, HT1080NT lethal 4%, DT40 TDP1 CPT 8.2µM*, TDP1 cell noCPT 7.3µM* and IL1B secr inh -12.
Screening Cc1ccc(N2C(=O)CS(=O)(=O)C23C(=O)Nc2ccccc23)cc1C (stereo unspecified) returned DT40 TDP1 CPT -10% and TDP1 cell noCPT -21%.
For Cn1nc(C2CC2)cc1NC(=O)C1(C)CCN1C(=O)CC(c1ccccc1)c1ccccc1 (stereo unspecified) the results were HT1080 IDH1KD tx 0%, HT1080NT lethal 2%, DT40 TDP1 CPT 23µM*, TDP1 cell noCPT 13µM* and IL1B secr inh -14.
CCN(CC)CCNC(=O)C(=O)NCC1OCCN1S(=O)(=O)c1cccs1 (stereo unspecified) was read as HT1080 IDH1KD tx 11%, HT1080NT lethal 22%, DT40 TDP1 CPT -14%, TDP1 cell noCPT 16% and IL1B secr inh 11.
`COc1ccc(C2CCc3cc4c(cc3C2=NO)OCO4)cc1OC` (stereo unspecified) gave HT1080 IDH1KD tx -23%, HT1080NT lethal -1%, DT40 TDP1 CPT inconclusive, TDP1 cell noCPT 15µM* and IL1B secr inh -5.
`Cc1cc(C)cc(N(CC(=O)NC2CCCC2)C(=O)CNC(=O)c2cccs2)c1` gave HT1080 IDH1KD tx 0%, HT1080NT lethal 2%, DT40 TDP1 CPT -7%, TDP1 cell noCPT -5% and IL1B secr inh -20.
`Cc1c(C(=O)N2CCc3ccccc3C2)sc2nc(-c3ccccc3)cn12` gave HT1080 IDH1KD tx inconclusive, HT1080NT lethal -5%, DT40 TDP1 CPT inconclusive, TDP1 cell noCPT 21µM* and IL1B secr inh -11.
CCc1ccc(CN2CCN(C(=O)c3ccco3)CC2)cc1 was read as HT1080 IDH1KD tx -6%, HT1080NT lethal -2%, DT40 TDP1 CPT inconclusive, TDP1 cell noCPT -17% and IL1B secr inh inconclusive.
For O=C(NCCCNC(=O)c1cnccn1)c1cccc(Cl)c1 the results were HT1080 IDH1KD tx 12%, HT1080NT lethal 10%, DT40 TDP1 CPT 9%, TDP1 cell noCPT 7% and IL1B secr inh 16.
